Measurements: PubChem BioAssay AID1529 (NMMLSC, 2009)
Screen size: about 290,000 compounds; about 4,200 (1.4%) were called active. What follows is part of a selection rich in actives, with near analogues and random picks from the rest. Values without a mark were called inactive.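 How the source made its calls: active means binding response more than 3 SD above or below the average of its plate-row segment, actives on both sides; inconclusive means wells at one plate position flagged as instrument error; inactive means the rest.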

Target: Mitogen-activated protein kinase kinase kinase 3 (Homo sapiens) (UniProt Q99759)
Sequence (Q99759 whole entry, looked up): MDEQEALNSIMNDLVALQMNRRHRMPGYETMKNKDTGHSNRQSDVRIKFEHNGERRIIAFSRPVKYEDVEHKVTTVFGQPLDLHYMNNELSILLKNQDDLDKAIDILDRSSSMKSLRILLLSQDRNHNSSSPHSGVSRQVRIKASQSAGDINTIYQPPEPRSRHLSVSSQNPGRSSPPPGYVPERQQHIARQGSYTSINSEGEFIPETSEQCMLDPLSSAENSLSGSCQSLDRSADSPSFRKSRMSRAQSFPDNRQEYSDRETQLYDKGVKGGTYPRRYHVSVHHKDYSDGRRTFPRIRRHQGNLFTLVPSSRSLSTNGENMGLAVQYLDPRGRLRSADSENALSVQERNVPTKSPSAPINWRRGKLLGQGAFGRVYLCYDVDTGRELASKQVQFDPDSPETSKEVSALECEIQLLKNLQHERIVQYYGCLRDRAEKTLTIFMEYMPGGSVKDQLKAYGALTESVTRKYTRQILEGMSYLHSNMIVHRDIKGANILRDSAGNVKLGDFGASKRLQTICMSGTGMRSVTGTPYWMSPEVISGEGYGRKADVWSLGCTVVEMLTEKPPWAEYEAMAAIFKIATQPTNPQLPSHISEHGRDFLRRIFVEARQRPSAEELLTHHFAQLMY
Test: compounds raising or lowering MEK5 association with MEKK3 PB1 – biochemical, wildtype MEKK3, multiplex bead flow cytometry, Alexa488-MEK5, primary screen (AID 1529);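 further: Alexa488 bead fluorescence after subtracting the streptavidin-only scavenger bead signal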
Settings: bead-based flow cytometry, Alexa488-MEK5 binding to MEKK3; at 10 µM; actives lie on both sides

| SMILES | binding response (% of control) |
| --- | --- |
| Fc1ccc(N2CCN(Cc3ccc4c(c3)OCO4)CC2)cc1 | 98% |
| CC[C@H]1CC2CN3CCc4c([nH]c5ccccc45)C(C(=O)OC)(C2)C13 (stereo not given in full) | 99% |
| CCCn1c(C(=O)c2ccccc2OC)nc2ccccc21 | 98% |
| O=C1NC(=O)C(CCc2ccccn2)(Cc2cccc(Cl)c2Cl)C(=O)N1c1ccc(Br)cc1 (stereo not given) | 89% |
| COC(=O)C1=C(c2cc3ccccc3s2)C[C@@H]2CC[C@H]1N2C(=O)NC(C)C | 108% |
| COC(=O)C1=C(c2cc3ccccc3s2)C[C@@H]2CC[C@H]1N2C(=O)NCc1cccc2ccccc12 | 105% |
| NCC(O)c1ccc(O)cc1 (stereo not given) | 74% [inhibitor] (active) |
| O=C(COC(=O)c1ccccc1)Nc1ccc(Cl)cc1C(=O)c1ccccc1 | 131% (active) |
| Cc1ccc(CN2CCCC(C(=O)c3ccc4c(c3)OCO4)C2)cc1C (stereo not given) | 49% [inhibitor] (active) |
| COC(=O)C1=C(c2cc3ccccc3s2)C[C@@H]2CC[C@H]1N2C(=O)NCCO | 107% |
| COc1cccc(C(=O)N2C[C@H]3C[C@@H](C2)c2cccc(=O)n2C3)c1 | 98% |
| COC(=O)C1=C(c2cc3ccccc3o2)C[C@@H]2CC[C@H]1N2C(=O)NC1CCCCC1 | 103% |
| CN1CCN(C(=S)SCC(=O)Nc2ccc(Cl)cc2C(=O)c2ccccc2)CC1 | 108% |
| COc1ccc2c(c1O)-c1cccc3c1[C@@H](C2)N(C)CC3 | 95% |
| CN(C)CC1Oc2ccccc2OC1(O)c1ccccc1 (stereo not given) | 106% |
| O=C(CCNS(=O)(=O)c1ccccc1)Nc1ccc(Cl)cc1C(=O)c1ccccc1 | 107% |
| CN(C)C(=O)Oc1ccc2c(c1)O/C(=C\c1ccccc1)C2=O | 102% |
| Cc1ccsc1C(=O)C1CCCN(Cc2ccc(O)cc2)C1 (stereo not given) | 96% |
| COc1ccc2c(c1)[C@]13CCCCC1C(C2)N(C)CC3 (stereo not given in full) | 100% |
| COc1ccc2[nH]c3c(c2c1)CCN[C@H]3C | 105% |
| COc1ccc(-c2nn(CCC#N)cc2C(=O)Nc2ccc(C(C)=O)cc2)cc1 | 111% |
| Cc1ccc(N2C(=O)NC(=O)C(CCc3ccncc3)(Cc3cccc(Cl)c3Cl)C2=O)cc1 (stereo not given) | 138% (active) |
| COc1cccc(OC)c1C(=O)NC(=S)N1C[C@H]2C[C@H](C1)c1cccc(=O)n1C2 | 103% |
| COC(=O)C1=C(c2ccccc2)C[C@@H]2CC[C@H]1N2C(=O)N1CCCCC1 | 102% |
| Cc1cc(=O)oc2c(C)c(OCC(=O)N3CCN(Cc4ccc5c(c4)OCO5)CC3)ccc12 | 106% |
| O=C(Cc1ccccc1[N+](=O)[O-])N1CCN(Cc2ccc3c(c2)OCO3)CC1 | 46% [inhibitor] (active) |
| COc1ccc(C(=O)C2CCCN(Cc3ccc(C)s3)C2)cc1OC (stereo not given) | 103% |
| CN(C)CC1CCCCC1OC(=O)c1ccc(Cl)c(Cl)c1 (stereo not given) | 135% (active) |
| CNCC(O)c1cc(F)c(OCc2ccccc2)c(OCc2ccccc2)c1F (stereo not given) | 103% |
| CCOc1ccc(CN(CCCl)CCCl)cc1C(=O)OC | 111% |
